Bioassay records as filed in PubChem BioAssay.
Only some compounds are listed: those with a hit (about 5.9% of all), similar ones and a draw of the others.
TrxR1 substrate – qHTS Assay for Substrates of Mammalian Selenoprotein Thioredoxin Reductase 1 (TrxR1): qHTS | purified TrxR1 substrate turnover, NADPH consumption readout | Potency, µM (highest dose often 114 µM), without a hit: at the top dose activity change, negative = substrate turnover | actives 0.01% (n = 390,000) | AID 588456, 2011; further: potency means the concentration at half of the fitted maximal effect; nearly all actives have a fitted effect of over 50% in size
Target sequence (O89049 whole entry, looked up): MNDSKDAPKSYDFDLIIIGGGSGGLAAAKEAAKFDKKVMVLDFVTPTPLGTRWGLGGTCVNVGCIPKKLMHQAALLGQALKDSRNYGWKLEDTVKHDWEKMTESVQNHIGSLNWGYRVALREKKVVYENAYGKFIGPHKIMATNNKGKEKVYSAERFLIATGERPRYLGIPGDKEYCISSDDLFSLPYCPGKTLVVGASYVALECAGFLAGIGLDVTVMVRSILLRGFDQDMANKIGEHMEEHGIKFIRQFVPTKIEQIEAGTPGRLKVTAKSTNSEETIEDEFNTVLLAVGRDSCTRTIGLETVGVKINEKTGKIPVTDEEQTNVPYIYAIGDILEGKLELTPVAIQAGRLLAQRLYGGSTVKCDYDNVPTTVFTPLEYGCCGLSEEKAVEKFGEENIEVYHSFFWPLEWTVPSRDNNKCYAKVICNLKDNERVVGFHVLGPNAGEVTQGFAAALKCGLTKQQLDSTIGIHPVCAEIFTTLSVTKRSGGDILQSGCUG
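Rat TrxR1, dispensed at 90 nM, was prereduced with 400 uM NADPH (final) for 5 min at ~22 deg C, then incubated with compound 15 min before 400 uM selenite. A first-read NADPH fluorescence drop versus no-compound background flagged substrates.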
GALK inh – qHTS Assay for Inhibitors of Human Galactokinase (GALK). actives 0.007% (n = 270,000). P51570. Purified GALK, Kinase-Glo residual ATP luminescence. Potency, µM (highest dose often 57.5 µM), for the others: top-dose activity change, negative = inhibition, usual class: inhibitors. AID 1868, 2009; further: potency means the concentration at half of the fitted maximal effect
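Kinase-Glo Plus luminescence measured ATP left after a 1 h room-temperature reaction. The reaction used 5 nM GALK, 100 uM galactose and 35 uM ATP at pH 8.0 (20 mM HEPES, 5 mM MgCl2, 60 mM NaCl, 1 mM DTT, 0.01% BSA).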
rTrxR1 inhibitor – qHTS Assay for Inhibitors of Mammalian Selenoprotein Thioredoxin Reductase 1 (TrxR1): qHTS | Thioredoxin reductase 1, cytoplasmic (Rattus norvegicus), O89049 | recombinant rTrxR1, NADPH fluorescence consumption, selenite substrate | Potency, µM (highest dose often 114 µM), inactives show at the top dose activity change, negative = inhibition, usual class: inhibitors | actives 1% (n = 390,000) | AID 588453, 2011; further: potency means the concentration at half of the fitted maximal effect; nearly all actives have a fitted effect of over 65% in size
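Rat TrxR1 (90 nM in the dispensed reagent) was pre-reduced with 400 uM NADPH for 5 min at room temperature, then incubated with compound for 15 min. After 400 uM selenite was added, NADPH fluorescence (Ex 340/Em 450 nm) was followed for 8 min.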
Coupling enz – qHTS Assay for Inhibitors of Fructose-1,6-bisphosphate Aldolase from Giardia Lamblia: Coupling assay counterscreen. activity change, negative = inhibition, % at 58.2 µM, hits read low. coupling enzyme system counterscreen, AmpLite Red fluorescence. actives 0.67% (n = 290,000); in the data active means activity change below about -30%
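Coupling enzymes only (glyceraldehyde-3-phosphate) + compound, at 57.5 uM final, 10 min RT; add substrate/coupling/AmpLite Red mix, 20 min RT; fluorescence ex 525/em 598 nm. Actives flag coupling-system interference.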
RORg inh – qHTS for inhibitors of ROR gamma transcriptional activity | Nuclear receptor ROR-gamma (Mus musculus), P51450 | Drosophila S2 Gal4-RORgamma UAS-luciferase reporter, 20 h | Potency, µM (doses to about 53.6 µM), for the others: at the top dose activity change, negative = inhibition, most hits filed as inhibitors | actives 5.4% (n = 310,000) | AID 2551, 2010; further: potency means the concentration at half of the fitted maximal effect; nearly all actives have a fitted effect of over 60% in size
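Stable Schneider cell line, Gal4 DNA-binding domain fused to ROR gamma, UAS-luciferase. Cmpd 1 hr RT → CuSO4 700 uM final → 20 hr RT → luciferase reagent 10 min → luminescence.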
Gal4-VP16 FLuc – VP16 counterscreen qHTS for inhibitors of ROR gamma transcriptional activity | Drosophila S2 Gal4-VP16 UAS-luciferase, luminescence, 20 h | Potency, µM (series often up to 53.6 µM), inactives show at the highest dose activity, negative = inhibition, usual class: inhibitors | actives 3.5% (n = 310,000);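 further: Gal4-VP16 expression switched on by copper sulfate through the metallothionein promoter; potency means the concentration at half of the fitted maximal effect; nearly all actives have a fitted effect of over 50% in size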
Starred values were filed as active, the others as inactive; ? = inconclusive; / = no result shown; [ ] = another dose, or the depositor's remark. Unless noted, the call rests on the fitted dose curve; in most records, active means well fitted curve in the direction sought with a large enough effect; inconclusive means small, poorly fitted or top-dose-only effect, or another doubt; inactive means no such curve, though single readings can be large; an effect the other way counts as inactive or inconclusive. On the % scale 0 is the no-effect control and ±100 the full control effect.

SMILES	TrxR1 substrate	GALK inh	rTrxR1 inhibitor	Coupling enz	RORg inh	Gal4-VP16 FLuc
O=S(=O)(Nc1cccc(CCc2ccccn2)c1)c1cc(Cl)ccc1Cl	-7%	1%	8%[57.1 µM]	4	5%	-1%
C=CCNC(=S)Nc1sc2c(c1C(=O)OCC)CC(C)(CC)OC2 (configuration not stated)	1%[57.1 µM]	-2%	-7%[57.1 µM]	0	2.8µM*	?
O=c1c2cc(Cl)ccc2[nH]c(=S)n1Cc1ccco1	-5%	-1%	-18%	2	2.2µM*	5.6µM*
COc1ccc(CN2CCNC(=O)C2CC(=O)N(C)CC2CCOCC2)c(F)c1 (configuration not stated)	9%	8%	-11%	/	-4%	-5%
COc1ccccc1-c1nnc(NC(=O)c2ccc(S(=O)(=O)N(C)Cc3ccccc3)cc2)o1	-6%	-2%	-29%	-11	0.32µM*	0.0028µM*
COc1ccccc1CNS(=O)(=O)c1c(C)noc1C	-3%	3%	2%	-4	2%	0%
Fc1ccc2nc(C3CCCCN3Cc3nc(CC4CC4)no3)[nH]c2c1 (configuration not stated)	-4%	-2%	-8%[57.1 µM]	-20	?	-13%
Cc1cc(C)nc(SCc2cc(=O)c(OC(=O)c3ccc(Br)o3)co2)n1	-11%	-1%	79µM*	4	-4%	-4%
O=C1C2=CC[C@@H]3C(=O)N(c4ccc(F)cc4F)C(=O)[C@H]3[C@H]2[C@H](O)[C@H]2O[C@H]12	/	/	/	0	?	?
COC(=O)CSc1ncnc2c1cnn2Cc1ccccc1	12%[57.1 µM]	-1%	-10%[57.1 µM]	1	10µM*	-28%
CC1CCC(NC(=O)Cn2ncc3c4ccccc4n(Cc4ccc(F)cc4)c3c2=O)CC1 (configuration not stated)	19%	/	10%	/	/	/
Cc1ccc(OCC(=O)Nc2nc(-c3ccc(Br)cc3)ns2)cc1C	-4%	/	-4%	/	/	/
CCc1c(C(=O)N/N=C/c2cccs2)nnn1-c1nonc1N	-1%[57.1 µM]	-1%	2%[57.1 µM]	-6	13µM*	?
CC(/C=N/N1C(=O)CSC1=S)=C\c1ccccc1	7%[57.1 µM]	-2%	?	-1	11µM*	5%
CCOC(=O)c1ccc(OCC(=O)c2ccc(O)cc2O)cc1	8%[57.1 µM]	0%	-11%[57.1 µM]	4	0.25µM*	1.1µM*
COc1ccc(C(=O)CN2C(=O)c3ccccc3S2(=O)=O)cc1	6%	-1%	10%	0	5.6µM*	?
CC1C(=O)NN=C1C(=O)N/N=C/c1ccco1 (configuration not stated)	-10%	10%	14%[57.1 µM]	0	-13%	?
Cn1c(=O)c(C#N)c(-c2ccc(F)cc2)c2cc(C(=O)c3cc(Cl)cc(Cl)c3O)cnc21	-8%	-3%	-21%	-1	-73%	18µM*
Cc1cc(C)c(S(N)(=O)=O)c(C)c1-n1cnnn1	2%[57.1 µM]	0%	-10%[57.1 µM]	0	8.9µM*	3%
CCCCC(NC(=O)c1ccccc1)C(=O)OCC(=O)N1c2ccccc2Sc2ccccc21 (configuration not stated)	29%[57.1 µM]	-6%	36%[57.1 µM]	0	29%	-8%
CN1C(=O)c2ccc(N3CCCC3)cc2C1=O	-7%	0%	-13%	0	?	?
O=c1c2ccccc2nnn1CSc1nc2ccccc2c(=O)n1Cc1ccco1	5%	0%	13%	0	2.5µM*	?
CC(=O)N1C[C@H]2CON(C)[C@H]2C[C@H]1c1cccc(-c2ccccc2)c1	1%	/	16%	/	/	/
CCCCOc1nc2ccccc2nc1C(C#N)S(=O)(=O)c1ccccc1 (configuration not stated)	15%	-6%	-14%	3	6%	-4%
Oc1ccc(Cl)cc1/C=C/c1ccc2cccc(O)c2n1	3%[57.1 µM]	-8%	10%[57.1 µM]	-11	3.2µM*	4.5µM*
SMILES	TrxR1 substrate	GALK inh	rTrxR1 inhibitor	Coupling enz	RORg inh	Gal4-VP16 FLuc
Cc1ccc(-n2nc(C)c(NC(=O)CCl)c2C)cc1C	9%	/	?	1	?	-14%
COc1ccc(NC(=S)N/N=C/c2cccn2Cc2ccc(F)cc2Cl)cc1	-9%[57.1 µM]	0%	20%[57.1 µM]	-1	0.79µM*	2.8µM*
CC1=CC(C)(C)Nc2ccc(OC(=O)CN3C(=O)c4ccccc4C3=O)cc21	-2%	/	-9%	-2	4.5µM*	7.1µM*
CCCC(=O)O[C@]1(C(=O)CCl)[C@H](C)C[C@@H]2[C@H]3CCC4=CC(=O)C=C[C@]4(C)[C@@]3(F)C(=O)C[C@@]21C	/	/	/	/	10µM*	4%
O=c1cn[nH]c2ccccc12	-7%	2%	3%	-1	-14%	-2%
CCCCCCCCNC(=O)C(CCC(=O)OCc1ccccc1)NC(C)=O (configuration not stated)	-7%	-1%	9%	7	18%	-8%
O=C(CCN1C(=O)COc2ccccc21)NCCN1CCc2ccccc2C1	-8%	-1%	11%	-2	-2%	-6%
Cc1ccc([N+](=O)[O-])cc1NC(=O)/C=C/C(=O)O	-9%	5%	-15%	4	-17%	-2%
COc1ccc(/C=N\Nc2ccc([N+](=O)[O-])cc2[N+](=O)[O-])c(C(=O)O)c1OC	-19%	-1%	50µM*	20	11%	-17%
CCCCCCN1C=CC(=C2C(=O)c3ccccc3C2=O)C=C1	6%	7%	25%	0	23%	-9%
COc1ccccc1-c1cc(C(F)(F)F)nc(S(=O)(=O)CCCC(=O)NCc2ccc(F)cc2)n1	149%	16%	?	0	8.9µM*	?
Cc1ccc(S(=O)(=O)/N=C/c2c(O)ccc3ccccc23)cc1	-6%	0%	?	-32*	18µM*	?
COc1cccc(CC(=O)Nc2ccc3nc(C)sc3c2)c1	-5%[57.1 µM]	/	22%[57.1 µM]	0	37%	26%
Sc1oc(-c2ccccc2)cc1C=Nc1ccccc1	-3%[57.1 µM]	0%	-28%[57.1 µM]	-4	13µM*	18µM*
Cc1nonc1OCCNCCNc1ccccc1[N+](=O)[O-]	-3%	-2%	10%	0	-7%	6%
COc1ccc(OCC(=O)Nc2c(C(=O)N3CCN(c4ccccc4)CC3)oc3ccccc23)cc1	4%	/	19%	/	/	/
COc1ccccc1NC(=S)N1CCN(c2cccc(C)c2C)CC1	6%	8%	12%	0	11µM*	11µM*
COc1cccc(/C=N/NC(=O)c2c(-c3ccccc3)noc2C)c1OC	42%	/	9%	/	/	/
CCN(CC)C(=O)CSc1nc2ccccc2c(=O)n1CCC(=O)NCCc1ccc(OC)c(OC)c1	-3%[57.1 µM]	-2%	20%[57.1 µM]	0	6%	8%
Cc1[nH]nc2c1C(Cc1ccccc1)C(C#N)=C(N)O2 (configuration not stated)	16%	-1%	25µM*	0	-20%	-7%
CC(C)c1ccc(CNCCSc2nnnn2-c2ccccc2)cc1	-4%	/	21%	/	/	/
